Bioassay records: PubChem, several laboratories
The list is not random: actives were taken first. Their share in the collection is about 2.3%.
Granule exo inh = LAMP-1 surface exposure blockers, TALL-104 cells – cell-based, flow cytometry, MLPCN library, primary screen; AID 651702, 2012; TALL-104 LAMP-1 surface exposure; cells stimulated with thapsigargin and PMA; inhibition, % at 10 µM; 360,000 compounds, 0.66% hits;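 active means inhibition above about 55%, limit read from the data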
m5-HT2A agonist = mouse Htr2a agonists via beta-arrestin recruitment, primary screen, cell-based, luminescence; 360,000 compounds, 0.66% hits; activation, % at 7.6 µM; 5-hydroxytryptamine receptor 2A (Mus musculus), P35363; AID 624169, 2012; CHO-K1 mHTR2A beta-arrestin complementation; percent of 30 µM serotonin response;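 active means activation above a run cutoff, the mean activation of all tested compounds plus 3 SD, cut at about 14% in these data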;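 further: 0% = plate median of compound wells and 100% = 30 µM serotonin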
NTR1 agonist = agonists of human NTR1, primary screen, imaging, U2OS cells, beta-arrestin-GFP, high content | Neurotensin receptor type 1 (Homo sapiens), P30989 | NTR1-U2OS beta-arrestin-GFP spot imaging, agonist mode | activation, % at 20 µM | 330,000 compounds, 0.17% hits | AID 493036, 2011;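 active means activation at or above 40% of the spot to cytoplasm intensity ratio, with at least 20 cells analyzed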;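 further: 0% = DMSO without peptide and 100% = 100 nM NTR1 peptide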
B2AR ag = beta2AR agonists driving receptor internalization, primary screen, cell-based, FAP fluorogen, flow cytometry | Beta-2 adrenergic receptor (Homo sapiens), P07550 | Am2.2-beta2AR cells | response, % (concentration not given with the values) | 340,000 compounds, 0.43% hits | AID 504454, 2011;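 active means response above a set limit, near 3 SD of response in nonfluorescent compounds, cut at about 42% in these data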
Target sequence (P07550 whole entry, looked up): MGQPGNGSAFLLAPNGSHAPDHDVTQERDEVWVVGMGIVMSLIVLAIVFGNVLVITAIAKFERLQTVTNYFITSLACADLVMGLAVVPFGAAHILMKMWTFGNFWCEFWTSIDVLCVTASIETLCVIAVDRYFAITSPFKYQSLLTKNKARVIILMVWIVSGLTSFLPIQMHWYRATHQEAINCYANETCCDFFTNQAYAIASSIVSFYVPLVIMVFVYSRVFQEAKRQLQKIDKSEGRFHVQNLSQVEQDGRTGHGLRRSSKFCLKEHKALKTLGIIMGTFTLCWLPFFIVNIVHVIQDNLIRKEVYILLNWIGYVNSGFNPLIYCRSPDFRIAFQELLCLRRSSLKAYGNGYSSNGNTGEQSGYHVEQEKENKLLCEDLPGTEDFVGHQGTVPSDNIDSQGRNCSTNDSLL
ABHD5 PLIN5 PPI = ABHD5-PLIN5 interaction inhibitors, primary screen, cell lysate, split luciferase complementation, luminescence | Split G. princeps luciferase complementation, 4 h | inhibition, % at 4 µM | 360,000 compounds, 0.78% hits | AID 602281, 2012;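 active means inhibition above the mean inhibition across every tested compound plus 3 SD, cut at about 22% in these data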;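 further: 0% = DMSO only wells and the 100% control is not disclosed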
Granule exo CP1 = inhibitors of lytic granule exocytosis, confirmation, TALL-104 cells, flow cytometry, Cherry Pick01; 1,500 compounds, 11% hits; LAMP-1 externalization; stimulated with PMA plus thapsigargin; inhibition, % at 10 µM; shares compounds with Granule exo inh; in the data active means inhibition above about 60%;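 further: 0% = stimulated vehicle wells and 100% = unstimulated wells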
Numbers without * were called inactive; . = no result shown.

SMILES	Granule exo inh	m5-HT2A agonist	NTR1 agonist	B2AR ag	ABHD5 PLIN5 PPI	Granule exo CP1
N#CCN(C(=O)COC(=O)CCCNC(=O)c1ccc(Cl)cc1)c1ccccc1	8	2	3	7	-5	.
O=C(Nc1cccc2ccccc12)OCc1cncs1	-3	-3	-1	-3	-5	.
O=c1c2ccccc2sn1-c1ccccc1F	69*	-1	.	.	-19	102*
CC(C)(c1ccccc1)c1ccc(OCC(O)CNC2CCN(Cc3ccccc3)CC2)cc1 (configuration not stated)	62*	-2	-1	23	4	85*
CCC(=O)Nc1cc(-c2cc3ccccc3oc2=O)ccc1OC	-6	-1	0	-34	-7	.
Cc1cccc(-n2c(C)cc(/C=C3\C(=N)N4N=C(CC(C)C)SC4=NC3=O)c2C)c1	0	2	3	-9	0	.
CCN(CC)C(=O)C1CCCN(Cc2cccc(Oc3ccccc3)c2)C1 (configuration not stated)	68*	-5	0	-15	-1	-13
CCOC(=O)c1cc(-c2csc(Nc3c(C)cc(C)cc3C)n2)on1	91*	-1	6	13	2	86*
CCN(CC)c1nc(C=Cc2ccc(N(C)C)cc2)c2nccnc2n1	73*	0	.	.	-3	10
N#Cc1ccc(CSc2nnc(-c3ccccn3)n2-c2ccccc2)cc1	0	-2	-1	-6	3	.
CC(C)(C)c1cc(C(=O)Nc2ccc(F)cc2)n(Cc2ccc(F)cc2)n1	67*	3	6	-3	-6	3
Cc1ccc(C(=O)CC(=O)c2ccccc2C)c(O)c1	-15	0	8	4	2	.
Cc1cccc(N2CCN(S(=O)(=O)c3c(C)[nH]c(=O)[nH]c3=O)CC2)c1C	10	0	0	6	0	.
Cc1ccc(C)c(NC(=O)COC(=O)c2cc(=O)c3ccccc3o2)c1	73*	6	-1	-3	-3	-12
O=C(NC1CCCCCC1)c1ccc(Br)o1	-9	7	0	2	3	.
Cc1ccc(CNC(=O)c2ccc(N(C)S(=O)(=O)c3ccccc3)cc2)cc1	67*	-7	-1	7	17	-4
CCOc1ccccc1CNC(c1ccccc1)c1ccccc1	59*	-1	5	-6	1	-5
CCn1c2ccccc2c2cc(NC(=O)CSc3nnc(-c4ccccc4)o3)ccc21	87*	-3	-1	7	3	-7
CCOC(=O)c1ccc(NCc2cccnc2)cc1	-7	3	1	-5	-1	.
O=C(NCc1ccccc1)c1c(Cl)nc(Cl)c(Cl)c1Cl	-4	-1	2	12	2	.
CCOC(=O)c1c(/N=C/C2=C(O)CC(C)(C)CC2=O)sc(C(C)=O)c1C	1	-5	0	-5	8	.
CCN(CC(=O)Nc1ccc2c(c1)OCCO2)C(=O)COc1ccc(C(C)=O)cc1	-2	-1	.	.	0	.
COc1cc(NC(=O)c2cccc3c2C(=O)N(C2CCCCC2)C3)cc(OC)c1OC	94*	-1	7	14	11	12
CC(C)c1ccc(NC(=S)N2CCN(S(=O)(=O)c3ccccc3)CC2)cc1	65*	-2	4	-5	-1	-3
CCOc1ccc2nc(SC3CC(=O)N(c4ccc(OC)cc4OC)C3=O)sc2c1 (configuration not stated)	62*	1	2	1	-7	15
COc1cccc(C(C(=O)NC2CCCCC2)N(C(=O)c2ccco2)c2ccccc2OC)c1 (configuration not stated)	89*	3	0	2	-6	-7
CCOCC(=O)Nc1nc2ccc(C)cc2s1	-2	-1	0	-3	-5	.
CCOC(=O)C1=CC[C@@H](c2ccccc2)N(S(=O)(=O)c2ccc(C)cc2)[C@H]1C	9	-4	.	.	1	.
